About 83,000 compounds went through this panel and 20% of them were active in at least one assay; those are over-represented in the sample as a whole.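 The endpoint reported here, percent growth, reads 100 for growth as untreated, 0 for no net growth and -100 for all cells dead.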 Activity calls are given as the source filed them. The calls were made as follows: active = growth percent below 10; inactive = the rest.
system: MDA-MB-468 breast; experiment: NCI-60 one-dose screen, 48 h (100 = growth as untreated, 0 = no growth, -100 = all killed); settings: 10 µM unless noted

| SMILES | growth |
| --- | --- |
| Cc1ccc(-c2nc(C#N)c(S(=O)(=O)n3nc(C)cc3N)o2)cc1 | 57.7% (inactive) |
| C[n+]1c(/C=C/c2c(O)ccc3ccccc23)ccc2ccccc21 | -16.1% (active) |
| COc1ccc(CCNC=O)cc1OC | 77.7% (inactive) |
| Nc1c(C(=O)Nc2cccc(Br)c2)sc2nc3c(cc12)C(=O)CCC3 | 32.1% (inactive) |
| CC(Cl)(CCl)CS(=O)(=O)c1ccc(Cl)cc1 (centres undefined) | 104% (inactive) |
| O=C1/C(=C(/c2ccccc2)N2CCOCC2)Cc2ccccc21 | -19% (active) |
| Nc1nc(-c2cccc([N+](=O)[O-])c2)c(N=Nc2ccc(Br)cc2)s1 | -45.7% (active) |
| COc1ccc(C)cc1NC(=O)SC(C)C | 91.9% [100 µM] (inactive) |
| CCc1ccc(Nc2cc(C)c3ccc(O)cc3n2)cc1 | -11.2% (active) |
| Nc1c2c(nc3ccc(Br)cc13)CC(c1ccccc1)CC2=O (centres undefined) | -4.68% (active) |
| COc1ccc2c(c1)C1(C(=O)N2)C(C#N)=C(c2ccccc2)Nc2c1c(-c1ccccc1)nn2-c1ccccc1 (centres undefined) | 76.5% (inactive) |
| Cc1nn(-c2ccccc2)c2nc(Cl)c(C=O)c(-c3ccccc3)c12 | 94.7% (inactive) |
| O=c1oc2ccc(Cl)cc2c(=O)n1-c1cc(C(F)(F)F)cc(C(F)(F)F)c1 | -8.67% (active) |
| CC(C)[C@H](CN)NC[C@H](C)NS(=O)(=O)c1ccc(C(C)(C)C)cc1 | 86.5% (inactive) |
| Cc1nc2sc(C(=O)Nc3cccc(Br)c3)c(N)c2cc1C(=O)c1ccc(C(F)(F)F)cc1 | 90.6% (inactive) |
| Cc1c(C)c(C)c([N+](=O)[O-])c([N+](=O)[O-])c1C | 82.1% (inactive) |
| CCN1C(=O)/C(=C/C(=O)OC)S/C1=N\NC(=O)c1cc2ccc1/C=C\c1ccc(cc1)/C=C\2 | 87.3% (inactive) |
| CC1=C(NCCN2CCCC2)C(=O)c2c(OCc3cccc(Cl)c3)cccc2C1=O | 69.6% (inactive) |
| C=C1C(=O)O[C@H]2[C@H]1CC/C(COC(=O)CSCSCC(=O)OC/C1=C/CC[C@@]3(C)O[C@H]3[C@H]3OC(=O)C(=C)[C@@H]3CC1)=C\CC[C@@]1(C)O[C@@H]21 | -14.2% (active) |
| COc1ccc(C2=NN(/C=C3\SC(=O)NC3=Nc3ccc(F)cc3)C(c3ccc(F)cc3)C2)cc1 (centres undefined) | 101% (inactive) |

| SMILES | growth |
| --- | --- |
| CCC(=O)Oc1c(C)cc(O)c2ccccc12 | 5.03% (active) |
| CCOc1ccccc1/C=N\Nc1ccc(S(=O)(=O)c2ccc(N/N=C/c3ccccc3OCC)cc2)cc1 | 96.8% (inactive) |
| CN1CCN(Cc2ccc(NC(=O)c3[nH]ncc3Nc3ccnc4ccnn34)cc2)CC1 | 65.6% (inactive) |
| O=C(NCCCN1CCCCC1)c1ccc(-c2nc3ccc4[nH]ncc4c3c3c2CCCC3)cc1 | 35.4% (inactive) |
| Cc1ccc(CSC2=C(Cl)CN(c3ccc(Cl)cc3)C2=O)cc1 | 83.4% (inactive) |
| O=C1CSC(=S)N1CCc1ccc(O)cc1 | 40.5% (inactive) |
| O=C1NCc2ccc3c(-c4cccc(Cl)c4)c[nH]c3c21 | 26.5% (inactive) |
| CSc1ccc(/C(=N/N=C(N)N)c2ccc(Cl)cc2)cc1 | -36.1% (active) |
| COc1ccc(NC(=O)CSc2nnc(-c3ccc4nc(-c5ccc(OC)c(OC)c5)[nH]c4c3)o2)cc1OC | 92.7% (inactive) |
| Cc1c(N2CN3C[C@H](C)N4CN(c5c(C)n(C)n(-c6ccccc6)c5=O)CN5C[C@@H](C)N(C2)C3C54)c(=O)n(-c2ccccc2)n1C (some centres undefined) | 97.1% (inactive) |
| Cn1cc(-c2csc(-c3cn(C)c4ccccc34)n2)c2cnccc21 | -27.1% (active) |
| CCN(CC)S(=O)(=O)c1ccc(NC(=O)CSc2nnc(C)n2-c2ccccc2)cc1 | 90.6% (inactive) |
| c1ccc(-c2cc(-c3cc(-c4ccccc4)on3)no2)cc1 | 84.9% (inactive) |
| CCOC(=O)C#Cc1c(C(=O)OCC)nnn1Cc1ccc(C(F)(F)F)cc1 | -25.7% (active) |
| COc1ccccc1C(OC(C)=O)OC(C)=O | 98% (inactive) |
| CC(=O)N(C)N=Nc1ccc(C)cc1 | 104% (inactive) |
| Cc1nc2sc(C(=O)Nc3cccc4ccccc34)c(N)c2cc1C(O)c1ccccc1 (centres undefined) | 18.1% (inactive) |
| CCNc1cc2c(cc1Br)-c1ccccc1C2=O | 50.2% (inactive) |
| C[C@@H](c1ccc2c(c1)[nH]c1ccc(Cl)cc12)c1nc2ccc(Cl)cc2[nH]1 | -37.4% (active) |

From PubChem BioAssay (NCI)
